{
  "source": "PubChem BioAssay (EPA / NIEHS)",
  "note": "The source made the active and inactive calls. Rule for the calls: active = hit-call score of the fitted dose curve at least 0.9, where 1 is the maximum; inactive = score below 0.9.",
  "data": [
    {"read-out": "Collagen III, COL3A1 (gene 1281)", "test": "BSK_hDFCGF_CollagenIII: BioMAP Diversity Plus: hDFCGF Assay for Collagen III Biomarker Activity (AID 2283056)", "settings": "primary human foreskin fibroblasts; actives raise or lower the signal", "outline": "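Human foreskin fibroblast primary cultures sampled 24 h after dosing; Collagen III quantified by ELISA. Signal fitted bidirectionally against DMSO baseline.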", "values": [
      {"smiles": "Cc1ccc(-c2cc(C(F)(F)F)nn2-c2ccc(S(N)(=O)=O)cc2)cc1", "outcome": "inactive"},
      {"smiles": "O=C1O[C@H]([C@H](O)CO)C(O)=C1O", "outcome": "inactive"},
      {"smiles": "CCCCc1nc2cccnc2n1Cc1ccc(-c2ccccc2-c2nnn[nH]2)cc1", "outcome": "inactive"},
      {"smiles": "CCCC(=O)O", "outcome": "inactive"},
      {"smiles": "CCCCOC(=O)CCCCC(=O)OCCCC", "outcome": "inactive"},
      {"smiles": "CC(C)NCC(O)c1ccc(O)c(O)c1", "note": "(stereo not given)", "outcome": "inactive"},
      {"smiles": "Cn1cnc2c1c(=O)[nH]c(=O)n2C", "outcome": "inactive"},
      {"smiles": "O=C(Oc1ccccc1)c1cccc(C(=O)Oc2ccccc2)c1", "outcome": "inactive"},
      {"smiles": "O=C(O)c1[nH]n(-c2ccc(S(=O)(=O)O)cc2)c(=O)c1N=Nc1ccc(S(=O)(=O)O)cc1", "outcome": "inactive"},
      {"smiles": "CCCCC(CC)CO", "note": "(stereo not given)", "outcome": "inactive"},
      {"smiles": "CCc1cc(C2=C(C(=O)O)N(c3ccccc3C(F)(F)F)S(=O)(=O)c3ccccc32)cc2c1OCO2", "AC50": "32.5 µM (active)"},
      {"smiles": "O=C(N[C@@H](c1ccccc1)[C@@H]1CCCCN1)c1cccc(C(F)(F)F)c1Cl", "outcome": "inactive"},
      {"smiles": "CCC(C)N(C)C(=O)c1cc2ccccc2c(-c2ccccc2Cl)n1", "note": "(stereo not given)", "outcome": "inactive"},
      {"smiles": "CCCCCCCCCCCCCCOS(=O)(=O)O", "AC50": "7.78 µM (active)"},
      {"smiles": "CCCCCCCC(=O)OC", "outcome": "inactive"},
      {"smiles": "CC(C)c1cccc(C(C)C)c1NC(=O)NS(=O)(=O)c1cc(C(C)(C)O)co1", "outcome": "inactive"},
      {"smiles": "CCN(CC)CCOc1ccc(C(=C(Cl)c2ccccc2)c2ccccc2)cc1", "AC50": "12.1 µM (active)"},
      {"smiles": "c1ccc2occc2c1", "outcome": "inactive"},
      {"smiles": "CCCCCCC(C=O)=Cc1ccccc1", "AC50": "30.1 µM (active)"},
      {"smiles": "COC(=O)CCC(=O)OC", "outcome": "inactive"},
      {"smiles": "COC(=O)CCCC(=O)OC", "outcome": "inactive"},
      {"smiles": "CN(C)C(=O)NC1(c2ccccc2)CCN(CC[C@@]2(c3ccc(F)c(F)c3)CN(C(=O)c3ccccc3)CCO2)CC1", "outcome": "inactive"},
      {"smiles": "CC(=O)S[C@H](C(=O)N[C@H]1Cc2ccccc2[C@H]2CCC[C@@H](C(=O)O)N2C1=O)C(C)C", "outcome": "inactive"},
      {"smiles": "CC(=O)OC1CC(C)OC(C)O1", "note": "(stereo not given)", "outcome": "inactive"},
      {"smiles": "O=C1CCCCC1", "outcome": "inactive"},
      {"smiles": "Nc1nc(Cl)nc2c1ncn2[C@H]1C[C@H](O)[C@@H](CO)O1", "outcome": "inactive"},
      {"smiles": "Cc1c(C)c2c(c(C)c1O)CCC(C)(COc1ccc(CC3SC(=O)NC3=O)cc1)O2", "note": "(stereo not given)", "AC50": "12 µM (active)"},
      {"smiles": "CCCCC(CC)COP(=O)(OCC(CC)CCCC)OCC(CC)CCCC", "note": "(stereo not given)", "outcome": "inactive"},
      {"smiles": "O=C(O)c1cccnc1", "outcome": "inactive"},
      {"smiles": "O=C(O)CC(O)(CC(=O)O)C(=O)O", "outcome": "inactive"}
    ]}
  ]
}
